# Measured values reported in ChEMBL document CHEMBL3988442, “University of Dundee, Small-Polar-MMV Screening Library” (2021).
# The whole screen tested about 69,000 compounds, of which about 1,000 (1.4%) showed an effect of 50% or more. This is one part of a sample in which strong results are shown more often than they occur.
# Tested on: Leishmania donovani
# Experiment: Leishmania intramacrophage assay
# Assay type: functional, organism-based
# Design: scale not given: in the data most compounds retested in dose-response had high values
smiles,measurement,setting,value
CC(C)(C)C(=O)NCCC(=O)NC(C)(C)c1ccc2c(c1)OCO2,Percent Effect,"30.3 µM, […]",2.237%
c1cncc(OCc2noc3c2CN(Cc2ccoc2)CC3)c1,Percent Effect,"30 µM, 30.03 µM",10.86%
Cc1cnc(N2CCc3onc(COc4cccnc4)c3C2)nc1,Percent Effect,"30.3 µM, […]",77.52%
O=C(N1CCCC1)N1CCc2onc(COc3cccnc3)c2C1.O=C(O)C(F)(F)F,Percent Effect,"30.3 µM, […]",0.9186%
CNS(=O)(=O)Cc1ccc(CNC(=O)c2cccc(C)n2)cc1,Percent Effect,"30 µM, 30.03 µM",36.89%
Cc1cc2c(cc1NC(=O)NC(C)(C)C)OCO2,Percent Effect,"30.3 µM, […]",-22.07%
Cc1nnc(CN(CCc2ccccc2)C2CCN(C)CC2)s1,Percent Effect,"30.3 µM, […]",1.604%
NCCn1nc(C2CCN(Cc3ccc(Cl)c(Cl)c3)C2)c2nccnc21 (stereo not drawn),Percent Effect,"30 µM, 30.03 µM",52.46%
NCCn1nc(C2CCN(Cc3ccccc3Cl)C2)c2nccnc21 (stereo not drawn),Percent Effect,"30.3 µM, […]",9.93%
NCCn1nc(C2CCN(Cc3ccccc3)C2)c2nccnc21 (stereo not drawn),Percent Effect,"30.3 µM, […]",5.976%
Clc1cccc2c3c([nH]c12)CCN(Cc1cc2n(n1)CCNC2)C3,Percent Effect,"30.3 µM, […]",28.65%
c1ccc2c3c([nH]c2c1)CN(Cc1cc2n(n1)CCNC2)CC3,Percent Effect,"30.3 µM, […]",19.37%
Clc1cccc2c3c([nH]c12)CCN(Cc1cc2n(n1)CCCNC2)C3,Percent Effect,"30.3 µM, […]",94.36%
COc1ccc(C(C)N(C)Cc2c(C(C)C)[nH]c3ncccc23)cc1 (stereo not drawn),Percent Effect,"30.3 µM, […]",-22.28%
CCN1CCCC1CN(CCN(C)C)S(=O)(=O)c1ccccc1C#N (stereo not drawn),Percent Effect,"30.3 µM, […]",13.5%
COCc1nc(C(=O)OCC2CCN(c3ccccc3)C2)cs1 (stereo not drawn),Percent Effect,"30.3 µM, […]",-78.1%
O=C(OCC1CCCN(C(=O)c2ccccc2)C1)c1cscn1 (stereo not drawn),Percent Effect,"30.3 µM, […]",-48.09%
O=C(OCC1CCN(c2ccccc2)C1)c1cscn1 (stereo not drawn),Percent Effect,"30.3 µM, […]",51.5%
COc1cc(C(=O)N(Cc2ccc(F)cc2)C2CC2)cc2c1OCCO2,Percent Effect,"30 µM, 30.03 µM",14.84%
CCCNC(=O)N1CCc2ccc(S(=O)(=O)N3CCOCC3)cc2C1,Percent Effect,"30.3 µM, […]",11.75%
CC1=C(CCN2C[C@H](O)[C@@H](N3CCOCC3)C2)C(C)(C)CCC1,Percent Effect,"30.3 µM, […]",-12.68%
CC1=C(CCN2CC[C@@H](N3CCC(O)CC3)[C@H](O)C2)C(C)(C)CCC1,Percent Effect,"30.3 µM, […]",56.28%
CC1=C(CCN2CCCC(O)C2)C(C)(C)CCC1 (stereo not drawn),Percent Effect,"30.3 µM, […]",25.33%
Cc1ccc(N(Cc2ccco2)C(=O)CC2=NN(C)C(=O)C2)cc1,Percent Effect,"30.3 µM, […]",6.943%
CC(=O)NCc1nc(CCOc2ccc(Cl)cc2)no1,Percent Effect,"30.3 µM, […]",7.139%
CCN1CCCC(O)(c2nc(C)c(CCOc3ccc(F)cc3)s2)CC1 (stereo not drawn),Percent Effect,"30.3 µM, […]",11.02%
COc1ccc(OCc2sc(C3(O)CCCNCC3)nc2C)cc1.Cl (stereo not drawn),Percent Effect,"30 µM, 30.03 µM",9.769%
COc1ccc(OCCc2sc(C3(O)CCCNCC3)nc2C)cc1.Cl (stereo not drawn),Percent Effect,"30 µM, 30.03 µM",10.27%
CCCN1CCCC(O)(c2nc(C)c(COc3ccccc3)s2)CC1 (stereo not drawn),Percent Effect,"30.3 µM, […]",-5.482%
Cc1nc(C2(O)CCCNCC2)sc1CCOc1ccc(Cl)cc1.Cl (stereo not drawn),Percent Effect,"30 µM, 30.03 µM",92.94%
Cc1nc(C2(O)CCCNCC2)sc1CCOc1ccccc1.Cl (stereo not drawn),Percent Effect,"30.3 µM, […]",4.476%
CC(C)(C)c1ncc(C(=O)NCCNS(C)(=O)=O)s1,Percent Effect,30 µM,20.12%
CCOc1ccccc1C(CC(=O)Nc1ccc(C)cn1)NC(C)=O (stereo not drawn),Percent Effect,"30 µM, 30.03 µM",34.79%
COc1ccc2c(ccn2CCC(=O)Nc2n[nH]c(CC(C)C)n2)c1,Percent Effect,"30.3 µM, […]",-2.003%
COc1cccc(CCC(=O)N2CCCC(n3cc(C)cn3)C2)c1 (stereo not drawn),Percent Effect,"30 µM, 30.03 µM",9.343%
Cc1cc(C(=O)N2CCCC2c2noc(C)n2)[nH]n1 (stereo not drawn),Percent Effect,"30.3 µM, […]",-9.431%
Cc1nc(C)c(C(=O)N2CCC(O)(Cn3ccc4ccncc43)CC2)s1,Percent Effect,"30.3 µM, […]",-5.567%
O=C(Nc1cccc(CN2CCOC2=O)c1)N1CCCC1,Percent Effect,"30.3 µM, […]",-5.143%
Cc1noc(C)c1C(=O)N(C)Cc1nc(-c2ccccn2)no1,Percent Effect,"30 µM, 30.03 µM",21.79%
Cc1noc(C(C)C)c1C(=O)NCCN1CCCCCC1=O,Percent Effect,"30 µM, 30.03 µM",20.26%
O=C1CCC(C(=O)NCCOc2cccc(Cl)c2Cl)CN1 (stereo not drawn),Percent Effect,"30.3 µM, […]",18.68%
CN(C)C1CCCN(C(=O)c2cccc(-c3ncc[nH]3)c2)CC1 (stereo not drawn),Percent Effect,"30.3 µM, […]",21.12%
CN(C)[C@H]1CCCCN(C(=O)c2cccc(-c3cccc(F)c3)c2)C1,Percent Effect,"30.3 µM, […]",60.02%
CN(C)[C@H]1CCCCN(C(=O)c2cccc(N3CCS(=O)(=O)CC3)c2)C1,Percent Effect,"30.3 µM, […]",-11.54%
Cc1ncc(CNC(CCO)C2CCCCC2)s1 (stereo not drawn),Percent Effect,"30.3 µM, […]",-3.67%
Cc1nc(CN2C(=O)C[C@@H]3[C@@H]2CCN3S(C)(=O)=O)cs1,Percent Effect,"30.3 µM, […]",-12.74%
Cc1nnc([C@@H]2C[C@H]3CN(C(=O)C4CC4)C[C@H]3O2)[nH]1,Percent Effect,"30.3 µM, […]",15.1%
Cc1cccc(C(C(=O)NC(C)(C)CN2CCCC2)N(C)C)c1 (stereo not drawn),Percent Effect,"30.3 µM, […]",64.22%
Cc1cccc(C(C(=O)NC(C)(C)CN2CCOCC2)N(C)C)c1 (stereo not drawn),Percent Effect,"30.3 µM, […]",-45.9%
Cc1ccc(C(C(=O)NC(C)(C)CN2CCCC2)N(C)C)cc1 (stereo not drawn),Percent Effect,"30.3 µM, […]",-34.55%
CCN(Cc1ccc2c(c1)OCO2)C(=O)NC(C)Cn1cccn1 (stereo not drawn),Percent Effect,"30 µM, 30.03 µM",-8.819%
O=C1CCC(c2ccccc2)=NN1CN1CCCCCC1,Percent Effect,"30.3 µM, […]",54.14%
O=C1CCC(c2ccc(Cl)cc2)=NN1CN1CCCCCC1,Percent Effect,"30.3 µM, […]",-2.466%
O=C1CCC(c2ccc(Cl)cc2)=NN1CN1CCSCC1,Percent Effect,"30.3 µM, […]",35.07%
Cc1cc2ccccc2n1CCC(=O)NCCCc1nnc(N)s1,Percent Effect,"30.3 µM, […]",18.88%
Cc1cc(C(F)F)nn1C(C)C(=O)NCc1ncc[nH]1 (stereo not drawn),Percent Effect,"30.3 µM, […]",43.47%
CCn1nc(C)c(CN2CCCC(c3ccc(C(=O)O)cc3)C2)c1C (stereo not drawn),Percent Effect,"30.3 µM, […]",17.25%
CCn1nc(C)c(CN2CCC(c3ccc(C(=O)O)cc3)C2)c1C (stereo not drawn),Percent Effect,"30.3 µM, […]",54.96%
Cc1nn(C)c(C)c1CN1CCCC(c2ccc(C(=O)O)cc2)C1 (stereo not drawn),Percent Effect,"30.3 µM, […]",20.41%
CCS(=O)(=O)CCN(C)Cc1cc(C)ccc1OC,Percent Effect,"30.3 µM, […]",6.115%
CC(=O)NCC(=O)N1CCN(CCN(C)C)c2ncccc2C1.O=C(O)C(F)(F)F.O=C(O)C(F)(F)F,Percent Effect,"30.3 µM, […]",27.08%
COCC(=O)NC[C@@]1(COc2cccnc2)C[C@@H](O)[C@@H](O)C1.Cl,Percent Effect,"30.3 µM, […]",-3.857%
COC(=O)c1cccc(S(=O)(=O)NC(=O)COC2CCCC2)c1,Percent Effect,30 µM,-0.3864%
CC(C)(C)CCN1CCN(Cn2nccc2-c2cccnc2)CC1,Percent Effect,"30.3 µM, […]",14.91%
CC(C)(C)C(=O)N1CCN(Cn2nccc2-c2cccnc2)CC1,Percent Effect,"30.3 µM, […]",7.096%
Clc1ccc(CN2CCN(Cn3nccc3-c3cccnc3)CC2)s1,Percent Effect,"30.3 µM, […]",56.59%
c1cncc(-c2ccnn2CN2CCC3(CC2)OCCO3)c1,Percent Effect,"30.3 µM, […]",24.88%
c1cnc(N2CCN(Cn3nccc3-c3cccnc3)CC2)nc1,Percent Effect,"30.3 µM, […]",61.02%
c1cncc(-c2ccnn2CN2CCOCC2)c1,Percent Effect,"30.3 µM, […]",-9.601%
COc1ccc(CC2CN(C(=O)c3ocnc3C)CCO2)cc1 (stereo not drawn),Percent Effect,"30.3 µM, […]",-6.657%
N#Cc1ccccc1C(=O)N1C[C@H](CO)C[C@H](CN2CCCC2)C1,Percent Effect,"30 µM, 30.03 µM",18.98%
Cc1nc2ccnn2c(C)c1CCC(=O)N1CCN(CCO)CC1,Percent Effect,30 µM,14.29%
CC(=O)N1CCCC(c2ccc(Cc3ccccc3)cn2)C1 (stereo not drawn),Percent Effect,"30.3 µM, […]",-26.06%
Cc1nc(CN2CCO[C@H]3CN(C(=O)c4cscn4)C[C@H]32)cs1,Percent Effect,"30.3 µM, […]",38.15%
Cc1ccsc1CN1CCc2nc3ccsc3c(=O)n2CC1.Cl,Percent Effect,"30.3 µM, […]",14.2%
Nc1nc(NCCO)cc(N2CCc3c([nH]c4ccccc34)C2)n1,Percent Effect,"30.3 µM, […]",50.32%
COc1ccc2[nH]c3c(c2c1)CN(c1cc(NCCO)nc(N)n1)CC3,Percent Effect,"30.3 µM, […]",13.82%
CC(C)Cc1ncc2c(n1)CN(c1cc(NCCO)nc(N)n1)C2,Percent Effect,"30.3 µM, […]",22.17%
CC(=O)N1CCO[C@@H]2CN(Cc3ccccc3F)C[C@@H]2C1.O=C(O)C(F)(F)F,Percent Effect,"30.3 µM, […]",6.292%
O=C(NCc1cccs1)C1CNCC12CCOCC2.O=C(O)C(F)(F)F (stereo not drawn),Percent Effect,"30.3 µM, […]",12.59%
CN(Cc1csc2ccccc12)C(=O)NC1CCS(=O)(=O)C1 (stereo not drawn),Percent Effect,"30.3 µM, […]",11.38%
CC(C)CN1CCC(NC(=O)N(C)Cc2csc3ccccc23)CC1,Percent Effect,"30.3 µM, […]",39.03%
CCN1CCC(NC(=O)N(C)Cc2csc3ccccc23)CC1,Percent Effect,"30.3 µM, […]",82.94%
COc1ccc(CCC(=O)Nc2cccnc2N2CCCC2)cc1Br,Percent Effect,"30 µM, 30.03 µM",33.61%
Cc1ccc(CNC(=O)CN2CCOC(Cn3cncn3)C2)s1 (stereo not drawn),Percent Effect,30 µM,21.75%
Cc1nc(Nc2nnc(C)s2)cc(C2CCCN2c2ccncn2)n1 (stereo not drawn),Percent Effect,"30.3 µM, […]",-2.613%
CCC(NC(=O)C(C)(C)C)c1ccccc1C (stereo not drawn),Percent Effect,"30.3 µM, […]",-8.319%
CC(C)CC(=O)N1CCN(C(=O)NC(C)C)CC2(CC(=O)N(C)C2)C1 (stereo not drawn),Percent Effect,"30.3 µM, […]",-8.176%
COCC(=O)N1CCN(C(=O)NC(C)C)CC2(CC(=O)N(C)C2)C1 (stereo not drawn),Percent Effect,"30.3 µM, […]",56.1%
CC(=O)N1CCN(C(=O)NC(C)C)CC2(CC(=O)N(C)C2)C1 (stereo not drawn),Percent Effect,"30.3 µM, […]",6.648%
CCc1cnc(CN(C)C2CCN(CCCNS(C)(=O)=O)C2)o1 (stereo not drawn),Percent Effect,"30.3 µM, […]",8.531%
c1csc(CCC2CCCCN2Cc2noc(C3CC3)n2)c1 (stereo not drawn),Percent Effect,"30.3 µM, […]",-14.11%
CCC1CCCCCN1C(=O)c1ccc(N2CCC(O)CC2)cc1 (stereo not drawn),Percent Effect,"30.3 µM, […]",32.16%
CCN1CCC2(CC1)OCCN2C(=O)c1ccc(OC)c(Cl)c1.Cl,Percent Effect,"30.3 µM, […]",22.75%
CCN1CCC2(CC1)OCCN2C(=O)c1cc(Cl)c(OC)c(Cl)c1.Cl,Percent Effect,"30.3 µM, […]",18.32%
CCCOc1c(Cl)cc(C(=O)N2CCOC23CCN(C)CC3)cc1Cl,Percent Effect,"30.3 µM, […]",88.42%
OCc1cn(Cc2cccc(F)c2)nn1,Percent Effect,"30.3 µM, […]",6.732%
CCN(C)Cc1nc(-c2ccccc2NS(C)(=O)=O)oc1C,Percent Effect,"30.3 µM, […]",2.546%
CCN(CC)C(=O)c1nnn(Cc2ccccc2)c1OC,Percent Effect,"30 µM, 30.03 µM",-25.11%
CSCCC1c2nc[nH]c2CCN1Cc1cc(Cl)ccc1O (stereo not drawn),Percent Effect,"30 µM, 30.03 µM",8.861%
Cc1nc2c(c(NCC(O)C(F)(F)F)n1)CCNCC2 (stereo not drawn),Percent Effect,"30.3 µM, […]",-15.94%
O=C(O)C(F)(F)F.O=C(O)C(F)(F)F.O=C(c1cccnc1)N1CCC[C@]2(C[C@H](Oc3ncccc3F)CO2)C1,Percent Effect,"30.3 µM, […]",55.01%
Nc1nnc(CCCNC(=O)c2ccc(C3CCCNC3)cc2)s1 (stereo not drawn),Percent Effect,"30.3 µM, […]",51.22%
